UGM FP inh: Mtb UDP-galactopyranose mutase inhibition; inhibition, % at 10 µM; 320,000 compounds, 0.06% hits; AID 504406; purified UGM, fluorescence polarization probe displacement; in the data active = inhibition above about 10%, passing the limit was not always enough
FBA Mtb inh: inhibits M. tuberculosis FBA enzyme | inhibition, % at 1 µM | 360,000 compounds, 2.3% hits | purified M. tuberculosis FBA, fluorescence read-out | P9WQA3 | AID 588726;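 also: 0% = vehicle and 100% = reference inhibitor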
Vc quorum ag: inducers of Vibrio cholerae quorum light production without autoinducers. activation, % at 18.7 µM. 350,000 compounds, 0.16% hits. V. cholerae BH1578 lux reporter, luminescence, 6 h. AID 588436; in the data active = activation mostly above about 9.7%, no sharp cut-off
Rv3671c protease: inhibits the M. tuberculosis serine protease Rv3671c | P9WHR9 | inhibition, % at 5.96 µM | 320,000 compounds, 0.048% hits | AID 2606; in the data active = inhibition above about 38%;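 also: extracellular domain of Rv3671c used as enzyme; 0% = enzyme with DMSO and 100% = no enzyme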
Target sequence (P9WHR9 whole entry, looked up, the tested form may be a part): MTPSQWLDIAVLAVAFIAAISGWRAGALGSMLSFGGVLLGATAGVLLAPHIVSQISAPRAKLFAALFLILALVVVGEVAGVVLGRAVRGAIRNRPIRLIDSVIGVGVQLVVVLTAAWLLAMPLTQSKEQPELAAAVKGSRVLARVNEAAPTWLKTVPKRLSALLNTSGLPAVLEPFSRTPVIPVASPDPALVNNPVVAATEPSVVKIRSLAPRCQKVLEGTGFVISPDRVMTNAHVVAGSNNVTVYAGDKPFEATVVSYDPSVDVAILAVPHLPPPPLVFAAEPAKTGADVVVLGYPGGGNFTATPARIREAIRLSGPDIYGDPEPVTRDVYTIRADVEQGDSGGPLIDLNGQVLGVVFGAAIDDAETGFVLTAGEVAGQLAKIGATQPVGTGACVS
RecA splice inh: Mtb RecA intein splicing inhibition; cell-free RecA intein splicing, fluorescence; 290,000 compounds, 0.75% hits; P9WHJ3; inhibition, % (test concentration not listed); in the data active = inhibition above about 30%;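 also: 0% = vehicle wells and 100% = reference inhibitor control wells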
GDH-TPI counter-1: GDH-TPI coupled enzyme inhibition counter-screen; GDH-TPI coupled enzyme counterscreen, NADH absorbance; inhibition, % at 4.8 µM; 360,000 compounds, 1.2% hits; in the data active = inhibition above about 30%;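 also: 0% = DMSO wells and 100% = wells lacking the enzyme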
Mtb FBA confirm: Mtb FBA inhibition, confirmed; shares compounds with FBA Mtb inh; purified M. tuberculosis FBA, fluorescence read-out; inhibition, % at 1 µM; 5,600 compounds, 78% hits; AID 651616;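 also: 0% = vehicle wells and 100% = reference inhibitor wells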
GDH-TPI counter-2: inhibits GDH-TPI coupling enzymes, flagging Mtb FBA hits | shares compounds with FBA Mtb inh | GDH-TPI coupled enzyme counterscreen, fluorescence | inhibition, % at 1 µM | 5,600 compounds, 81% hits | AID 652141; in the data active = inhibition above about 10%
GDH-TPI DR: GDH-TPI dose response counter-screen for Mtb FBA; shares compounds with FBA Mtb inh; GDH-TPI coupled enzyme assay, fluorescence, artifact counterscreen; IC50, µM; 170 compounds, 79% hits; call rule not given here
Active calls of the source: *; i = inactive; · = no result shown; + = active, no number. The list is not random: actives were taken first. Their share in the collection is about 4.1%. Rule as the data show it, unless noted: active = inhibition above about 27%; inactive = the rest.

SMILES	UGM FP inh	FBA Mtb inh	Vc quorum ag	Rv3671c protease	RecA splice inh	GDH-TPI counter-1	Mtb FBA confirm	GDH-TPI counter-2	others
CCCCN(C)CCNC(=O)c1c[nH]c2ccc(S(=O)(=O)N(CC)CC)cc2c1=O	2.7	29.2*	-1.8	5.6	-0.2	20.8	51.2*	51.6*
C=CCOc1cccc(CNc2cccc(C(=O)O)c2)c1	2.7	27.5*	-2.3	13.4	-2.8	6.9	1.9	5.8
COC(=O)c1[nH]c2ccccc2c1Sc1ccccc1	-0.3	77.3*	-1.5	·	0.6	13.0	95.4*	73.5*
CC(C)(C)NC(=O)c1nc2nc(-c3ccccc3)cc(C(F)(F)F)n2n1	-1.2	31.8*	-0.1	6.1	8.0	0.8	90.5*	62.3*
CSCc1ccc(C(=O)OCC(=O)NC2CCCC2)o1	·	3.3	i	·	·	11.5	·	·
Cc1ccc2[nH]c3c(NCc4ccccc4)ncnc3c2c1	-0.3	·	·	·	3.6	·	·	·
CC(C)[C@H](NC(=O)C1CCN(S(=O)(=O)c2ccc(F)cc2)CC1)C(=O)N1CCCCCC1	-1.1	-2.0	i	4.9	1.5	11.8	·	·
CCCN1C(=O)c2ccccc2NC1c1ccc(Cl)c(Cl)c1 (stereo unspecified)	0.2	59.5*	i	-0.9	7.7	9.3	104.2*	107.4*
CN(C(=O)COc1ccc2ccc(=O)oc2c1)C1CCS(=O)(=O)C1 (stereo unspecified)	0.9	37.7*	-0.3	-6.3	-1.6	19.7	190.4*	146.9*
COc1ccc2[nH]c(-c3ccccc3)cc2c1	-0.1	99.6*	-6.7	-6.1	0.6	8.0	90.7*	71.5*
COc1cc(OC)cc(-c2noc([C@@H]3O[C@H](CO)[C@H](O)[C@H](O)[C@H]3O)n2)c1	·	-0.8	-0.4	·	·	4.5	·	·
FC(F)(F)c1ccc2c(c1)NCC1CCCN21 (stereo unspecified)	2.3	45.2*	-0.5	5.3	-4.2	24.4	54.2*	49.9*
C=CCn1c2ccccc2c(=O)c2cc(C#CC3(O)CCCCC3)ccc21	-0.4	64.6*	i	-25.0	-76.8	0.9	133.8*	108.3*
N#Cc1nc(-c2ccco2)oc1N1CCOCC1	-9.9	82.1*	-2.5	8.1	-6.5	10.1	198.3*	160.0*
Cc1ccc(NC(=O)CSC2=NN3CCCC(=O)N=C3S2)cc1Cl	-0.7	-0.9	-0.3	-9.3	0.8	-4.4	·	·
O=C(NCc1ccccc1)c1cc(C2CCCN(C(=O)c3ccc4c(c3)CCO4)C2)on1 (stereo unspecified)	·	-5.0	i	·	·	-2.7	·	·
O=C(c1nn2c(C(F)(F)F)cc(-c3ccc(F)cc3)nc2c1Cl)N1CCOCC1	3.5	5.0	i	-3.3	-3.3	-0.8	·	·
O=S(=O)(c1cccc(COc2c(Cl)cccc2Cl)c1)N1CCOCC1	-2.9	3.5	-0.4	-4.1	5.3	2.5	·	·
CCOC(=O)C1=C(O)C(=O)N(c2ccc(S(N)(=O)=O)cc2)C1c1ccc(Cl)cc1 (stereo unspecified)	2.6	4.7	i	-12.4	1.0	6.9	·	·
CC(Sc1nc2c(c(=O)[nH]1)CCCC2)C(=O)Nc1ccc(S(N)(=O)=O)cc1 (stereo unspecified)	-1.0	2.2	-0.3	11.5	·	6.0	·	·
COc1ccc(C(C)=O)cc1CSCc1cc(C(C)=O)ccc1OC	-0.2	2.7	1.1	-6.2	0.4	1.0	·	·
CC(C)CNC(=O)C1(C)CCCN1C(=O)CCc1cccs1 (stereo unspecified)	·	1.3	0.2	·	·	17.0	·	·
CCOc1cc(C2C(C#N)=C(N)SC(N)=C2C#N)ccc1OCCN1CCOCC1	1.6	3.5	-0.4	2.2	-3.2	15.6	·	·
Cc1ccc(-c2c(C#N)c(N)nc3c2CCCCCC3)o1	0.4	31.5*	1.8	4.3	2.6	25.9	51.2*	38.2*
N#Cc1c(NC(=O)COC(=O)c2nccnc2N)sc2c1CCCC2	1.4	26.4	i	-8.4	-2.2	20.7	·	·
Cc1ccc(-c2nc3ncccn3c2NC(=O)C2CC2)cc1	-2.9	62.6*	-0.2	-0.1	-3.2	6.9	35.6*	10.4*

Screening results deposited in PubChem BioAssay by several laboratories.
